# Experimental data taken from PubChem BioAssay (NCI).
# Several values for one entry are separate records, joined by “and”; a condition that tells them apart may be missing. Identical values can stand only once. This is part of a sample that, as a whole, favours compounds with a hit. Of some 83,000 tested, about 20% had one in any assay.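 Interpretation: 100, growth as untreated; towards 0, rising growth inhibition; 0, no net growth; 0 to -100, cell death. Compounds scoring below 10 were considered active.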 Values without a mark were called inactive. Activity calls are given as the source filed them. Where a SMILES comes first, the peptide text is derived from it.
# Tested on: ACHN renal
# Experiment: NCI-60 one-dose screen, 48 h (100 = growth as untreated, 0 = no growth, -100 = all killed)
# Conditions: 10 µM unless noted
# Method: Growth inhibition of the ACHN human tumor cell line is measured as a screen for anti-cancer activity. Cells are grown in 96 well plates and exposed to the test compound for 48 hours. Compounds are tested at a single concentration, which is 10^-5 M for most compounds. The reported endpoint is percent growth (GI% or GIPRCNT), where numbers from 0 - 100% represent growth inhibition, and numbers from -100% - 0 represent cell death. For example, a value of 40 represents 60% growth inhibition. A value of 0 means no net growth occurred over the course of the experiment. A value of -40 indicates 40% of cells at the beginning of the experiment died by the end of the experiment. A value of -100 means all cells are dead at the end of the experiment.
# NCI-60 Human Tumor Cell Lines Screen was performed using the standard one-dose NCI protocol, which is described in more detail at https://dtp.cancer.gov/discovery_development/nci-60/default.htm.
# Compounds with GIPRCNT values below 10 were considered active. Activity score was based on GIPRCNT using the following formula: […]
# Score is 0 for GIPRCNT values of 100 or above, 50 for GIPRCNT values of 0, and 100 for GIPRCNT values of -100.
row,SMILES,growth
1,CC(=O)OCC1OC(OC(C)=O)C(OC(C)=O)C(OC(C)=O)C1OC(C)=O (stereo not given),96.4% and 105%
2,CC(=O)NCC(=O)c1ccc([N+](=O)[O-])cc1,103%
3,COc1ccc(Nc2ccc3ccccc3c2)cc1,92%
4,CC(C)NC(=O)N/C=C(\C#N)C(N)=O,94.8%
5,OCC1OC(O)C(O)C(O)C1O (stereo not given),99.9%
6,CC(=O)Nc1ccc(S(N)(=O)=O)cc1,103% and 93.3%
7,O=C(CO)C(O)C(O)C(O)C(O)CO (stereo not given),110% and 109%
8,O=C(O)/C=C\C(=O)Nc1cccc2ccccc12,90.5% and 99.2%
9,CC1CCC2(C(=O)O)CCC3(C)C(=CCC4C5(C)CCC(O)C(C)(C)C5CCC43C)C2C1C (stereo not given),57.7% and 76.2%
10,NN1CCOC(c2ccccc2)C1 (stereo not given),99.1%
11,COc1ccc2cc1Oc1ccc(cc1)C[C@H]1c3cc(c(OC)cc3CCN1C)Oc1c(OC)c(OC)cc3c1[C@H](C2)N(C)CC3,74.1%
12,Brc1ccc(SSc2ccc(Br)cc2)cc1,109%
13,C#CCOC(=O)Nc1ccccc1,114%
14,N#CC(C#N)N=Nc1cc(Cl)ccc1Cl,94.1%
15,O=C1C=C(Nc2ccccc2)c2ccccc2C1=O,30.1% and 92.8%
16,CCN(CCNS(C)(=O)=O)c1ccc(N)c(C)c1,27.9% and 76.2%
17,O=C1CSC2=NCCN12,98.1% and 103%
18,Cc1cc2ccccc2cn1,107% and 102%
19,Cl,104%
20,Nc1ncnc2c1ncn2C1OC(COP(=O)(O)O)C(O)C1O (stereo not given),103%

row,SMILES,growth
1,Fc1ccc([I+]c2ccc(F)cc2)cc1,79.5%
2,CCCCNc1ccc(Nc2ccccc2)cc1,77.6%
3,NC(Cc1ccccc1)C(=O)NC(Cc1ccccc1)C(=O)O (stereo not drawn) (H-Phe-Phe-OH; configuration not given here),103%
4,Nc1cc(N)c(N)cc1N,8.63% (active)
5,C/C(=C\c1ccccc1)c1ccccn1,105%
6,O=C(Cc1ccccc1)c1ccc(O)c(Cl)c1,37.6%
7,CCCCOC(=O)/C=C\C(=O)NC(N)=O,61.3%
8,CCCCCCCCCCCCCCCCC(C(=O)O)C(O)(CC(=O)O)C(=O)O (stereo not given),96.8% and 28.4%
9,CCOC(=O)c1c(C)cc(=O)oc1C,104%
10,NC1CCC(C(=O)O)CC1 (stereo not given),106% and 105%
11,O=C1OC(C(O)C(O)CO)C(O)=C1O (stereo not given),105% and 103%
12,Nc1ccc2c(O)cc(S(=O)(=O)O)cc2c1,95.8% and 92.8%
13,NC(=O)NCCCC(N)C(=O)O (stereo not given),98.7%
14,CN1CNC(=O)NC1,113% and 107%
15,ClCCOCCOc1ccc(C2CCCCC2)cc1,108%
16,CC1=C/C(O)CC(=O)Cc2nc(co2)C(=O)N2CCC=C2C(=O)OC(C(C)C)C(C)/C=C\C(=O)NC/C=C\1 (stereo not given),86.2%
17,CCCCCCCCCCCCCCCc1ccc(N)c(OC2OC(CO)C(O)C(O)C2O)c1 (stereo not given),86.1%
18,CCc1cc(C)cc(O)c1,117%
19,CC(C)NCC(O)c1ccc(O)c(O)c1 (stereo not given),89.6% and 104%
20,NC(Cc1c[nH]c2ccccc12)C(=O)O (stereo not given),99.8% and 100%
